Among the data in PubChem BioAssay (EPA / NIEHS) are outcome and AC50 values, retold here.

The nature of assay [1]: ATG_PXRE_CIS: Attagene CIS-FACTORIAL HepG2 Assay for human Pregnane X Receptor Element (PXRE) (AID 2282957). The conditions noted are these: HepG2 Attagene CIS-FACTORIAL PXRE reporter, mRNA; actives raise or lower the signal. The method, boiled down: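 Cells: HepG2, transiently transfected reporter units under cis promoter control. Exposure: 24 h. Detection: reporter mRNA via RT-PCR/CE fluorescence; bidirectional fitting, DMSO-referenced.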

Assay [2] can be described thus: ATG_PPRE_CIS: Attagene CIS-FACTORIAL HepG2 Assay for human Peroxisome Proliferator-activated Response Element (PPRE) (AID 2282958). The settings on record: HepG2 PPRE cis-element reporter, Attagene transcription factor profiling; actives raise or lower the signal. The method, boiled down:
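HepG2 cells are transiently transfected with multiplexed cis-promoter reporter units to report endogenous PPAR activity. After 24 h dosing, reporter mRNA is read by RT-PCR and capillary electrophoresis. Fitting is bidirectional against DMSO.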

Assay [3] can be described thus: ATG_Sox_CIS: Attagene CIS-FACTORIAL HepG2 Assay for human SRY-box transcription factor (SOX) (AID 2282960). The settings on record: HepG2 Attagene cis-factorial SOX reporter, mRNA; actives raise or lower the signal. The method, boiled down: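 HepG2 cells transiently transfected with multiple cis-regulated reporter units, then dosed for 24 h. Reporter mRNA quantified by RT-PCR, fluorescent labelling, HpaI digestion and capillary electrophoresis; bidirectional fit versus DMSO.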

The target of assay [4] is Transcription factor Sp1 (Homo sapiens) (UniProt P08047). Kind of assay: ATG_Sp1_CIS: Attagene CIS-FACTORIAL HepG2 Assay for human Specificity Protein 1 (Sp1) (AID 2282961). The settings on record: HepG2 Sp1 cis-reporter transcription, actives raise or lower the signal. In outline: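 HepG2 cells transiently transfected with multiplexed cis-regulated reporter constructs, chemical exposure 24 h. Reporter mRNA quantified by RT-PCR with capillary electrophoresis; bidirectional fit relative to DMSO.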

Assay [5] in a line: ATG_SREBP_CIS: Attagene CIS-FACTORIAL HepG2 Assay for human Sterol Regulatory Element Binding (SREBP) (AID 2282962). The settings on record: HepG2 Attagene cis-factorial SREBP reporter, mRNA; actives raise or lower the signal. The method, boiled down:
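Twenty-four hours after chemical dosing of transfected HepG2 cultures, reporter RNA was converted to cDNA, amplified, end-labelled with 6-FAM and resolved by capillary electrophoresis. Responses were fitted relative to DMSO.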

Assay [6] in a line: ATG_TA_CIS: Attagene CIS-FACTORIAL HepG2 Assay for human TA Basal Promoter (AID 2282964). The settings on record: HepG2 Attagene CIS-factorial TA basal promoter reporter; actives raise or lower the signal. In outline:
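Background-control readout: TA basal promoter reporter mRNA, fitted in both directions relative to DMSO. Measured by RT-PCR and capillary electrophoresis 24 hours after treating HepG2 human liver cells transiently carrying multiplexed cis-regulated reporter constructs.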

Assay [7] can be described thus: ATG_TCF_b_cat_CIS: Attagene CIS-FACTORIAL HepG2 Assay for human T-Cell-Factor with beta-catenin (TCF/b-cat) (AID 2282965). The settings on record: HepG2 TCF/beta-catenin cis-reporter transcription, actives raise or lower the signal. The method, boiled down:
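Endogenous transcription factor activity is captured through cis-promoter reporter constructs transiently introduced into human HepG2 liver cells. Induced reporter mRNA is measured after 24 h and fitted bidirectionally relative to DMSO.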

The nature of assay [8]: ATG_TAL_CIS: Attagene CIS-FACTORIAL HepG2 Assay for human TAL Basal Promoter (AID 2282966).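 Further: background control endpoint measuring basal TAL promoter reporter mRNA not a specific factor.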 The conditions noted are these: HepG2 Attagene cis-factorial TAL promoter reporter; actives raise or lower the signal. The method, boiled down: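 RT-PCR plus capillary electrophoresis quantifies reporter mRNA induction in transiently transfected HepG2 cells after 24 h chemical treatment. DMSO serves as negative control and baseline for bidirectional fitting.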

The nature of assay [9]: ATG_RORE_CIS: Attagene CIS-FACTORIAL HepG2 Assay for human RAR-related Orphan Receptor Element (RORE) (AID 2282959). The conditions noted are these: HepG2 Attagene cis-factorial RORE reporter, mRNA; actives raise or lower the signal. In outline:
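HepG2 cells carrying transiently transfected cis-regulated reporter units; RORE-driven reporter mRNA quantified 24 h post-dosing by RT-PCR, 6-FAM primer extension, HpaI digestion and capillary electrophoresis. Bidirectional fit versus DMSO.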

The target in assay [10] is Signal transducer and activator of transcription 3 (Homo sapiens) (UniProt P40763). The assay is described as follows: ATG_STAT3_CIS: Attagene CIS-FACTORIAL HepG2 Assay for human Signal Transducer and Activator of Transcription 3 (STAT3) (AID 2282963). The settings on record: HepG2, Attagene cis-factorial STAT3 reporter transcription; actives raise or lower the signal. The method, boiled down:
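Endogenous STAT3-responsive cis-element activity was read in transiently transfected HepG2 cells after 24 h treatment. Reporter transcripts were quantified via RT-PCR and capillary electrophoresis, with DMSO as negative control and bidirectional curve fitting.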

Where “and” joins values, the source holds several entries; their conditions need not be identical. Identical values can stand only once. Some structures have more than one record in an assay (separate samples or runs), and their calls can disagree. Calls of active or inactive are those of the source. How the source made its calls: active means hit-call score of the fitted dose curve at least 0.9, where 1 is the maximum; inactive means score below 0.9.

Transcription factor Sp1 (Homo sapiens), sequence (P08047 whole entry, looked up): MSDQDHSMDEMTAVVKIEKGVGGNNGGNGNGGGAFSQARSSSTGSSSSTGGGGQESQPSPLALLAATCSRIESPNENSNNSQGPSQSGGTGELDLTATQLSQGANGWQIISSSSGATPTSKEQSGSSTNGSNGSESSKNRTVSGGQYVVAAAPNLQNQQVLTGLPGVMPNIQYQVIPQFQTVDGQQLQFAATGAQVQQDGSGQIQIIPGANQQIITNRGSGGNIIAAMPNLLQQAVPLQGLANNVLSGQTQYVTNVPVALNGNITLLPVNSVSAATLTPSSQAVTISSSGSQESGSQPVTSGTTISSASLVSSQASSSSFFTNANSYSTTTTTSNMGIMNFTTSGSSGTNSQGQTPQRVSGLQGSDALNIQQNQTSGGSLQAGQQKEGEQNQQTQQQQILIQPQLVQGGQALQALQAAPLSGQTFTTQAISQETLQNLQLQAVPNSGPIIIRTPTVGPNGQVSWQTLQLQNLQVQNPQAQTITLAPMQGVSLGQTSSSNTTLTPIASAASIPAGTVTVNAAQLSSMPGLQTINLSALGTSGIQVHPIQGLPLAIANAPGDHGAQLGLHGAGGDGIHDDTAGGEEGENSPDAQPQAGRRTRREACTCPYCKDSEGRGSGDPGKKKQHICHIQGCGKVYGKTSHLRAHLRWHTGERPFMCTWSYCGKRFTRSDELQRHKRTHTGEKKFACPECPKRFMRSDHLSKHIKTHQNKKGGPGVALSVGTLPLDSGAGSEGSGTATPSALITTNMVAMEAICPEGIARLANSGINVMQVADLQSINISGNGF
Signal transducer and activator of transcription 3 (Homo sapiens), sequence (P40763 whole entry, looked up): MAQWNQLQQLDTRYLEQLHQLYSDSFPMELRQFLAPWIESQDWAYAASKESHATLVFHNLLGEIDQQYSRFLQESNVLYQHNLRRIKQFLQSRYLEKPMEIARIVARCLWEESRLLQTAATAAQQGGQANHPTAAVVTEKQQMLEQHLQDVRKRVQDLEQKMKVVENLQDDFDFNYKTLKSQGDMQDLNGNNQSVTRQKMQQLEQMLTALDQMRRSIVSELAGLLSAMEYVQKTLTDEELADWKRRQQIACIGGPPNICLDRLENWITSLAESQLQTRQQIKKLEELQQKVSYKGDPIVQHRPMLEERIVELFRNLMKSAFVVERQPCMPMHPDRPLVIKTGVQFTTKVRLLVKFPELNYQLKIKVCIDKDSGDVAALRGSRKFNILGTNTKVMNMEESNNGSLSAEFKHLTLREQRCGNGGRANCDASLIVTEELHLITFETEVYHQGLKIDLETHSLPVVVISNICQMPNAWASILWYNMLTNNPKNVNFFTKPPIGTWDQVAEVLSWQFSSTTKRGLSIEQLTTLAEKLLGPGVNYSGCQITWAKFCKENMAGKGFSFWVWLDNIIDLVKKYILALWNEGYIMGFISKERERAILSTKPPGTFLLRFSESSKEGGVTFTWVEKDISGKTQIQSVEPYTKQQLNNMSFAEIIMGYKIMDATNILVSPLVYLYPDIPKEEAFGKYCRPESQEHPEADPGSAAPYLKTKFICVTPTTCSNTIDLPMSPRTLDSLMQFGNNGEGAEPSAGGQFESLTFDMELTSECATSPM

Usually AC50 stands for the concentration at which the activity in the assay is half-maximal. `CC(C)(c1ccc(O)cc1)c1ccc(O)cc1`: the compound was called inactive in assay [1], in assay [2], in [3], in [4], in [5] and in assay [6]. Further, the compound was classed as inactive in [7] and in assay [8]. Also, the AC50 was 28.6 µM (active) and 38.9 µM (active) and 15 µM (active) in assay [2]; 60 µM (active) in assay [4]; 140 µM (active) [middle of 4 runs] in assay [6]; 162 µM (active) in assay [8].

As for `Cc1nn(C)c(Oc2ccccc2)c1C=NOCc1ccc(C(=O)OC(C)(C)C)cc1`, the AC50 in assay [1] is 1.15 µM (active); in [2] it was 0.0423 µM (active); in assay [4], 0.0212 µM (active). The call in assay [9], in [3], in [5], in assay [10], in assay [6] and in assay [7] was inactive. Further, in assay [8], the compound was called inactive.

For `O=C(c1ccccc1)C1CCCCC1`, the AC50 in assay [1] was 26.9 µM (active) [middle of 4 runs]; in assay [2], 31.5 µM (active) and 67.1 µM (active). Moreover, the result in assay [2], in assay [9], in assay [3], in assay [4], in assay [5] and in [6] was inactive. For the same compound, the result in [7] and in assay [8] was inactive.

`N[C@@H](Cc1cc(I)c(Oc2ccc(O)c(I)c2)c(I)c1)C(=O)O`: the AC50 was 13 µM (active) and 22.3 µM (active) in assay [2]; 41.6 µM (active) and 24.3 µM (active) in assay [7]. For the same compound, the call in assay [2], in assay [9], in assay [3], in assay [4], in assay [5] and in assay [6] was inactive. In addition, the result in assay [7] and in assay [8] was inactive.

Turning to `C=CCOC(Cn1ccnc1)c1ccc(Cl)cc1Cl` (centres undefined), the AC50 in [1] was 4.84 µM (active); in [5] it was 6.99 µM (active). Besides, the compound was classed as inactive in assay [2], in assay [9], in assay [3], in assay [4], in assay [6] and in assay [7]. For the same compound, the outcome in [8] was inactive.

Turning to `CCCCCCC(C)OC(=O)COc1nc(F)c(Cl)c(N)c1Cl` (centres undefined), the result in [1], in assay [9], in [3], in [4], in [5] and in [6] was inactive. Also, the outcome in assay [7] and in [8] was inactive.

Take `Oc1ccc(C(c2ccc(O)cc2)C(Cl)(Cl)Cl)cc1`: in assay [1], the AC50 was 0.498 µM (active). The call in [9], in [3], in [4], in assay [5], in [6] and in [7] was inactive. Moreover, the outcome in assay [8] was inactive.

As for `S=C([S-])NCCNC(=S)[S-].[Mn+2]`, the call in assay [1], in assay [9], in assay [3], in assay [4], in [5] and in assay [6] was inactive. For the same compound, the outcome in assay [7] and in [8] was inactive.

Turning to `CC(=O)[C@H]1CC[C@H]2[C@@H]3CCC4=CC(=O)CC[C@]4(C)[C@H]3CC[C@]12C`, the AC50 is 4.83 µM (active) [middle of 4 runs] in assay [1], 33.4 µM (active) [middle of 4 runs] in assay [5] and 177 µM (active) in assay [8]. For the same compound, the compound was classed as inactive in assay [2], in [3], in assay [4], in assay [6], in [7] and in assay [8].

Consider `CCCOC(=O)c1ccc(C(=O)OCCC)nc1`, for which the compound was classed as inactive in assay [1], in [3], in assay [4], in assay [5], in assay [6] and in [7]. Further, the compound was called inactive in assay [8]. Moreover, the AC50 in assay [2] is 23.1 µM (active).

Regarding `CCNc1nc(N)nc(Cl)n1`, the compound was called inactive in assay [1], in assay [3], in assay [4], in assay [5], in [6] and in assay [7]. Further, the result in [8] was inactive.

On to `COc1nc(C)nc(NC(=O)NS(=O)(=O)c2ccccc2OCCCl)n1`, for which, in [1], the AC50 was 34.2 µM (active) and 5.58 µM (active). The compound was classed as inactive in [2], in assay [9], in assay [3], in [4], in assay [5] and in assay [6]. Further, the outcome in [7] and in [8] was inactive.

Consider `CCCCCOC(=O)COc1cc(N2C(=O)C3=C(CCCC3)C2=O)c(F)cc1Cl`, for which the AC50 in [1] was 10.2 µM (active); in assay [7] it was 26.6 µM (active). Moreover, the call in [9], in assay [3], in assay [4], in assay [5], in assay [10] and in assay [6] was inactive. For the same compound, the compound was called inactive in assay [8].

Turning to `CCOC(=O)C(C)Oc1ccc(Oc2cnc3cc(Cl)ccc3n2)cc1` (centres undefined), the AC50 in [1] was 35.1 µM (active). Moreover, the compound was called inactive in [2], in assay [9], in assay [3], in assay [4], in assay [5] and in assay [6]. Moreover, the result in assay [7] and in assay [8] was inactive.

`CCCN(CCC)c1c([N+](=O)[O-])cc(C(F)(F)F)c(N)c1[N+](=O)[O-]`: the AC50 in assay [1] is 1.29 µM (active); in assay [4], 28.9 µM (active). Further, the compound was classed as inactive in assay [2], in [9], in assay [3], in [5], in [6] and in [7]. In addition, the compound was called inactive in assay [8].

On to `CCCCOC(=O)C(C)Oc1ccc(Oc2ccc(C(F)(F)F)cn2)cc1` (centres undefined), for which the AC50 in assay [1] is 56.4 µM (active); in assay [2] it was 50 µM (active). Further, the outcome in [9], in [3], in assay [4], in assay [5], in assay [6] and in assay [7] was inactive. The compound was called inactive in assay [8].
